Assay results reported in PubChem BioAssay (Tox21).
Results filed as inconclusive are left out. Calls of active or inactive are those of the source. Calls follow the shape of the dose curve; as a rule, active = well fitted cell-killing curve with a large enough effect in the repeat runs; inconclusive = weak or mixed curves; inactive = flat fitted curve, though single readings scatter.

Assay: qHTS RealTime-Glo MT Cell Viability Assay in HepG2 cells - 32 hour (AID 1224877); also: nearly all actives have a fitted effect of over 55% in size
Details: RealTime-Glo luminescence; series mostly up to 76.8 µM
Source text: U.S. Tox21 Program National Center for Advancing Translational Sciences [NCATS] NIH Chemical Genomics Center [NCGC] U.S. Environmental Protection Agency [EPA] National Institutes of Environmental Health Sciences [NIEHS] National Toxicology Program [NTP] U.S. Food and Drug Administration [FDA] Tox21 Assay Overview: Measure of cell viability is critical in the cell-base assay. Analysis of cell viability is necessary for the characterization of cell responses to cytotoxic drugs and environmental stress. A RealTime-Glo MT Cell Viability Assay to monitor cell viability in real time of continues cell culture during 40 hours of compound treatment was used to screen Tox21 10K library compounds in HepG2 cells. The RealTime-Glo MT Cell Viability Assay is a nonlytic, homogeneous, bioluminescent method to measure cell viability in real time using a simple, plate-based method. The assay involves adding NanoLuc luciferase and a cell-permeant prosubstrate to cells in culture. Viable cells reduce the proprietary prosubstrate to generate a substrate for NanoLuc luciferase. This substrate diffuses from cells into the surrounding culture medium, where it is rapidly used by the NanoLuc Enzyme to produce a luminescent signal. The signal correlates with the number of viable cells, making the assay well suited for cytotoxicity studies.
Tox21 Assay Protocol Summary: The mixture of HepG2 cell suspension and reagents were dispensed at 600cells/6 ul/well in 1536-well tissue culture treated black solid bottom plates using a Multidrop dispenser. After the assay plates were incubated at a 37 C/5% CO2 incubator for 5 hours, 23 nL of compounds dissolved in DMSO, positive and negative controls was transferred to the assay plate by a pintool work station. The plates were incubated at 37 C for 40 hours. The luminescence intensity were measured at 0h, 8h, 16h, 24h, 32h and 40h time points using ViewLux plate reader during compound treatment.
With `CCCCOC(=O)COc1ccc(Cl)cc1Cl` the outcome was “inactive”. In the case of `CCCCCC1=CCCC1=O`, the outcome is reported as “inactive”. For `CCCCCC(N)=O`, the outcome was “inactive”. For `CN(C)CCOCCN(C)C`, the outcome was “inactive”. With `COc1ccc(Nc2ccccc2)c(C)c1` the outcome was “inactive”. For `C=C(C)C(=O)Nc1ccc(Cl)c(Cl)c1`, the outcome was “inactive”. In the case of `Nc1ccccc1[N+](=O)[O-]`, the outcome is reported as “inactive”. With `CSCCC=O` the outcome was “inactive”. For `O=C(O)c1ccc(C(=O)O)cc1`, the outcome was “inactive”. For `O=C(CC(C(=O)OC1CCCCC1)S(=O)(=O)O)OC1CCCCC1` (stereo not given), the outcome was “inactive”. For `c1ccc2scnc2c1`, the outcome was “inactive”. In the case of `C[Si](O[Si](C)(C)C)O[Si](C)(C)C`, the outcome is reported as “inactive”. In the case of `Fc1ccc(Br)cc1`, the outcome is reported as “inactive”. With `CC(O)COCC(C)O` (stereo not given) the outcome was “inactive”. With `O=C(OCCOCCOC(=O)c1ccccc1)c1ccccc1` the outcome was “inactive”. With `C[C@H]1C[C@@H]2[C@H]([C@@H](O)C[C@@]3(C)[C@H]2CC[C@]3(O)C(=O)CO)[C@@]2(C)C=CC(=O)C=C12` the outcome was “inactive”. For `O=C(O)CCCCCCCCCCC(=O)O`, the outcome was “inactive”. With `CC(=O)Nc1cccc(O)c1` the outcome was “inactive”. For `O=S(=O)(O)c1ccc2ccccc2c1`, the outcome was “inactive”. In the case of `CCCCCCCCCCCCOCCO`, the outcome is reported as “inactive”. With `CCCCCC/C(C=O)=C\c1ccccc1` the outcome was “inactive”. For `CCC(O)OCCCOC` (stereo not given), the outcome was “inactive”. With `CCCCC(CC)CO` (stereo not given) the outcome was “inactive”. In the case of `COc1cc(Cc2cnc(N)nc2N)cc(OC)c1OC`, the outcome is reported as “inactive”. For `Nc1cc([N+](=O)[O-])ccc1O`, the outcome was “inactive”. In the case of `CC(C)(C)[C@@H](O)[C@@H](Cc1ccc(Cl)cc1)n1cncn1`, the outcome is reported as “inactive”. With `C#CCN(C)Cc1ccccc1` the outcome was “inactive”. With `CC(=O)CC(=O)Nc1ccccc1C` the outcome was “inactive”. With `N[C@@H](Cc1cc(I)c(Oc2cc(I)c(O)c(I)c2)c(I)c1)C(=O)O` the outcome was “inactive”. With `O=c1[nH]c(=O)n([C@H]2C[C@H](O)[C@@H](CO)O2)cc1Br` the outcome was “inactive”. For `C=CCNC(N)=S`, the outcome was “inactive”. For `CCCCC(CC)COC(=O)CS` (stereo not given), the outcome was “inactive”. For `c1ccc2c(c1)ccc1ccccc12`, the outcome was “inactive”. For `C[C@H]1C[C@H]2[C@@H]3CCC4=CC(=O)C=C[C@]4(C)[C@@]3(F)[C@@H](O)C[C@]2(C)[C@@]1(O)C(=O)CO`, the outcome was “inactive”. With `O=C(O)CC(C(=O)O)C(CC(=O)O)C(=O)O` (stereo not given) the outcome was “inactive”. In the case of `Cc1cccnc1`, the outcome is reported as “inactive”. With `COc1ccc2cc([C@H](C)C(=O)O)ccc2c1` the outcome was “inactive”. For `O=[N+]([O-])c1ccc(/C=C/c2ccc([N+](=O)[O-])cc2S(=O)(=O)O)c(S(=O)(=O)O)c1`, the outcome was “inactive”. In the case of `CN(C)CCCN`, the outcome is reported as “inactive”. With `CCCCCCCCCCCCCCO` the outcome was “inactive”.
